# Laboratory results taken from publication PMC4336329 (PLoS ONE, 2015).
# In all, about 310,000 compounds went through this assay and about 14,000 (4.5%) showed an effect of 50% or more. Effects have a minus sign here. The entries come from a sample that favours strong results as a whole.
# Biological target: human ether-à-go-go-related gene (hERG) potassium channel (human, UniProt Q12809)
# Experiment: primary screen, population patch clamp on CHO cells stably expressing hERG; higher = less effect of the substance
# 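Also: peak tail current of the secondary pulse compared with the same well before compound.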
# human ether-à-go-go-related gene (hERG) potassium channel, sequence (Q12809 whole entry, looked up): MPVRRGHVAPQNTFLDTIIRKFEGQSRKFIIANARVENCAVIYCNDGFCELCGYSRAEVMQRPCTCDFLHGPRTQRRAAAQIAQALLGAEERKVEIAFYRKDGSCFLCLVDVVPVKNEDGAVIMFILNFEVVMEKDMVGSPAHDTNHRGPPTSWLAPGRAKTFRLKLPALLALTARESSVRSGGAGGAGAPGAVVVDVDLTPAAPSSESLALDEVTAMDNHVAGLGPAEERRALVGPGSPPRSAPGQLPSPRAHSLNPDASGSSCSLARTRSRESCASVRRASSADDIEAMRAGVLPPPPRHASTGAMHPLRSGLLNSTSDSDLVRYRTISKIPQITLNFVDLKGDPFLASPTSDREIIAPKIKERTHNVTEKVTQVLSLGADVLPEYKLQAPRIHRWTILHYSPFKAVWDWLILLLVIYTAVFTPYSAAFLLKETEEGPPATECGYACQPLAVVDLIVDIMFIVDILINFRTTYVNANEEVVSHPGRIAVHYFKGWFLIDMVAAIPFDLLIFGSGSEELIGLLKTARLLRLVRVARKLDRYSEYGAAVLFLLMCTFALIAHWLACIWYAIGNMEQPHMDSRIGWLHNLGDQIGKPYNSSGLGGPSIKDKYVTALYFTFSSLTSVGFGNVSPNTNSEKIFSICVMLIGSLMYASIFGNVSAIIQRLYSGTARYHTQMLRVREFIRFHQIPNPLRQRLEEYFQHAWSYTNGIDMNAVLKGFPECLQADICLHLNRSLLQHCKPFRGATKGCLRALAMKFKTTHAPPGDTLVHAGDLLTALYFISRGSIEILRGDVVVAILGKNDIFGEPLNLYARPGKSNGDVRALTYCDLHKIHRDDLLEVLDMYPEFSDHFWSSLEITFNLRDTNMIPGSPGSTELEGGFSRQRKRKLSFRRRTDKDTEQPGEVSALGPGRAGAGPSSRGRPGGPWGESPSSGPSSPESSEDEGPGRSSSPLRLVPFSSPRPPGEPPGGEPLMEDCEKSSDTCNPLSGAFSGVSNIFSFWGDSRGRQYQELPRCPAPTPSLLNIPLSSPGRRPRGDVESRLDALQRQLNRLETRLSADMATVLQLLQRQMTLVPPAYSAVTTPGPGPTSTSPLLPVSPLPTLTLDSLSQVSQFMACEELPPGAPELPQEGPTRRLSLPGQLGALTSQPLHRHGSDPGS
row,SMILES,"hERG current change (%, negative = inhibition) at 10uM [%]"
1,O=C(CNc1ccc2c(c1)OCO2)N/N=C\c1ccccc1Cl,3.98
2,COC(=O)C1=C(c2ccc(C(C)=O)cc2)C[C@@H]2CC[C@H]1N2C(=O)N1CCCC1,0.9
3,O=C(/C=C/c1ccc(F)cc1)N1CCN(Cc2ccccc2)CC1,-40.6
4,NC(=O)c1ccc(SCC(=O)OCC(=O)NCC2CCCCC2)c([N+](=O)[O-])c1,-5.21
5,CCOc1ccc(NC(=O)C(=O)NCCN2CCN(S(=O)(=O)c3ccccc3)CC2)cc1,-8.75
6,Cc1c(C)c2c(OCC(=O)NCC(=O)NCC(=O)O)cc3c(c2oc1=O)CCC(C)(C)O3,15.2
7,O=c1[nH]ncn2cccc12,24.1
8,CC1(C)c2ccccc2N2CC(=O)NC21/C=C/c1ccco1 (stereo not drawn),2.9
9,O=C(NC1CCOC1)c1ccc(OC2CCN(CCc3ccccc3)CC2)cc1 (stereo not drawn),-39.8
10,CCOC(=O)c1c(C)[nH]c(C(=O)OCC(=O)Nc2ccc(Cl)cn2)c1C,6.52
11,CCOC(=O)N1CCN(Cc2nc3cc(NC(=O)c4ccco4)ccc3n2CC)CC1,-58
12,O=C(Nc1nc(-c2ccc(Cl)cc2)cs1)c1cccnc1,5.68
13,Cn1c(CN2CCN(S(C)(=O)=O)CC2)nc2cc([N+](=O)[O-])ccc21,-0.37
14,CC(C)(C)c1ccc(OCC(=O)O)cc1,17.9
15,CCC1CSC(Nc2ccc(C(=O)/C=C/c3ccc(Br)cc3)cc2)=N1 (stereo not drawn),0.372
16,Cc1ccc2nc(Cl)c(C3CC(c4ccco4)=NN3S(C)(=O)=O)cc2c1 (stereo not drawn),-62.6
17,COC(=O)C1C(O)CCC2CN3CCc4c([nH]c5ccccc45)C3CC21 (stereo not drawn),-21.1
18,COc1ccc(-n2ccnc2CN2CCN(C3CCCC3)C(CCO)C2)cc1 (stereo not drawn),-29.1
19,O=C1NC(=O)C(CCc2ccncc2)(Cc2ccc(OCc3ccccc3)cc2)C(=O)N1,11.8
20,O=C(O)CNc1nc(Cl)ccc1[N+](=O)[O-],6.24
21,CCOC(=O)C1(Cc2ccc(OC)cc2)CCN(C(=O)c2cc(C)nn2C)CC1,-40.5

row,SMILES,"hERG current change (%, negative = inhibition) at 10uM [%]"
1,CCC(C)NCCOCCOc1cc(C)c(Cl)c(C)c1.O=C(O)C(=O)O (stereo not drawn),-59.2
2,N#CCSc1nnc(-c2ccccc2O)n1Cc1ccccc1,5.13
3,Cc1ccc(C)c(OCCC(=O)OCC(=O)c2c(N)n(C)c(=O)n(C)c2=O)c1,-55.5
4,CCOc1ccc(OCC)c(NC(=O)CN2CCN(CC)CC2)c1.Cl,-43.3
5,CC1CCc2nc(NC(=O)CN3CCOCC3)sc2C1 (stereo not drawn),-4.5
6,COc1ccc(CCNC(=O)CCC(=O)N2CCOc3ccc(Cl)cc32)cc1OC,-20.2
7,CCOc1ccc(-n2c(=O)[nH]cc(C(=O)N3CCCc4ccccc43)c2=O)cc1,-9.75
8,[Cl-].[NH3+]CCCn1c(C(=O)c2ccc(Cl)cc2)c2ccc([N+](=O)[O-])cc2[n+]1[O-],-63.8
9,COc1ccc(NC(=O)CCC(=O)c2cccs2)cc1Cl,17.6
10,Cc1ccc(NC(=O)C2CCCC2)cc1Cl,-2.92
11,Cc1cc(N/N=C/c2ccc(O)cc2O)c2ccccc2n1,4.97
12,FC(F)Sc1ccc(-n2cc(-c3ccc(Cl)cc3)[n+]3c2CCC3)cc1.[Br-],-74.3
13,CCC(C(=O)NC(C)(C)C)N(C(=O)Cn1nnc(-c2cccs2)n1)c1cnc2ccccc2c1 (stereo not drawn),-13.3
14,COc1ccccc1NC(=O)C1CCCN(c2cc(C)nc3ncnn23)C1 (stereo not drawn),-20.8
15,Cc1nc(SCC(=O)NC2CCCCC2C)c(C#N)c(C)c1C (stereo not drawn),-7.03
16,CC(C)(O)[C@H]1Cc2cc3ccc(=O)oc3cc2O1,21.2
17,CCOc1ccccc1Nc1nc(N)nc(CN(C)C2CCCCC2)n1,-76.1
18,O=S(=O)(c1ccc(-n2cnnn2)cc1)N1CCN(c2ccccc2F)CC1,-3.2
19,O=C(COc1cc(Cl)c(Cl)cc1Cl)NCCN1CCOCC1,-7.1
20,CC(=O)NCC(=O)OC(C)C(=O)Nc1ccc(C(C)=O)cc1 (stereo not drawn),-10.4
21,Cc1nnc(SCCn2c(N3CCCC(C)C3)nc3c2c(=O)n(C)c(=O)n3C)s1 (stereo not drawn),-5.21
